Screens (PubChem BioAssay)
The list is not random: actives were taken first. Their share in the collection is about 4.9%.
MPTP block: inhibitors of mitochondrial permeability transition pore; isolated mouse mitochondria, Ca2+ swelling absorbance, 30 min; 360,000 tested, 1.4% active; AID 602449; inhibition, % at 10 µM;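 active means inhibition of 50% or more, scaled per plate between neutral and stimulator controls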
HSF-1 act: increases HSF-1 driven luciferase reporter signal; NIH3T3-HGL HSF-1 luciferase reporter, MG132, 8 h; 100% = twice DMSO control signal; activation, % at 9 µM; 300,000 tested, 1.7% active; AID 504408;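 active means mean replicate activation of at least 50% with a set share of replicates each reaching 50%; inconclusive means only one of those two conditions met; inactive means mean below 50% and too few replicates reaching it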
dFosB act: mouse delta FosB homodimer activation. purified delta FosB, TAMRA-CDK5 oligo fluorescence polarization; percent of positive-control signal above neutral wells. activation, % at 25 µM. 340,000 tested, 0.99% active. AID 493131;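 active means mean activation above about 17%, with every replicate also reaching it, limit read from the data, passing the limit was not always enough; inconclusive means only one of the two conditions met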
Target sequence (P13346 whole entry, looked up): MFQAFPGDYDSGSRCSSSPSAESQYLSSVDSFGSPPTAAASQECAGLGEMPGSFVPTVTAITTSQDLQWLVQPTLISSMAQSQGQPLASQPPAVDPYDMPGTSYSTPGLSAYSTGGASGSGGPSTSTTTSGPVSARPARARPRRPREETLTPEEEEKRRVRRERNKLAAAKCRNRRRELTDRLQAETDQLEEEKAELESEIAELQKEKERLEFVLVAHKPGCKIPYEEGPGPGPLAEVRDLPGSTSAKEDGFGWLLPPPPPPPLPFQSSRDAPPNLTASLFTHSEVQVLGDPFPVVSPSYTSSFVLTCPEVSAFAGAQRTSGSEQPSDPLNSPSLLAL
HSF1 inh: HSF1 inhibition. NIH3T3-HGL HSE-luciferase, MG132-induced, luminescence 8 h; stronger effect = lower value. activity change, negative = inhibition, % at 7.5 µM (by protocol). 300,000 tested, 0.77% active. AID 2098;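 active means more than half of replicate wells show activity change below -50%, luminescence cut by over half; inconclusive means some wells, but at most half, below -50%; inactive means no replicate well below -50%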;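 further: luciferase reports HSF-1 transcriptional activity via heat shock element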
HSP90 refold inh: HSP90 refolding inhibition in rabbit reticulocyte lysate | luciferase refolding luminescence, 3 h | inhibition, % at 5.6 µM | 290,000 tested, 0.91% active;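 active means inhibition above the screen-wide mean plus 3 SD, computed separately per campaign, cut at about 16% in these data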;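 further: inhibitors lower the luminescence because luciferase stays unfolded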
Platelet DG rel: modulates dense granule release in human platelets. human platelet-rich plasma, SFLLRN dense granule ATP release, luminescence. inhibition, %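 (compounds screened at 7.5 µM in platelet-rich plasma)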. 300,000 tested, 0.22% active. AID 1663;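 active means mean replicate score, as percent of positive control, at or above 50; inconclusive means mean below 50 but at least one replicate at or above 50; inactive means mean and every replicate below 50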
A number is an active result; - = inactive; ? = inconclusive; . = no result given.

SMILES | MPTP block | HSF-1 act | dFosB act | HSF1 inh | HSP90 refold inh | Platelet DG rel
CCCCCCNC(=O)Nc1ccccc1 | - | - | - | - | - | -
COc1ccc(N(CC(=O)NCc2ccccc2OC)S(=O)(=O)c2ccccc2)cc1 | - | - | - | - | - | -
COc1cc(SC)ccc1C(=O)Nc1cccc(C)n1 | - | - | - | - | - | -
NC(=O)c1nsc(C(=O)N(c2ccc3c(c2)OCCO3)C(C(=O)NCC2CCCO2)c2ccc(F)cc2)c1N (stereo not given) | - | - | - | -53.7 | - | -
CC1CCN(CCCCOc2ccc(Cl)cc2)CC1 | - | - | - | - | - | -
Cc1cccc(C)c1NC(=O)c1csc(COCCO)n1 | - | . | . | . | . | .
COc1cc(OC)cc(C(=O)OCC(=O)N(C)c2ccccc2)c1 | - | - | - | - | - | -
CC(Oc1cccnc1[N+](=O)[O-])C(=O)Nc1cccc(Cl)c1 (stereo not given) | - | . | - | . | . | .
Cc1cccc(CS(=O)(=O)c2ncc(Cl)c(C(=O)Nc3c(C)cccc3C)n2)c1 | - | 482 | - | - | - | -
Brc1cccc2sc(N3CCCC3)nc12 | - | - | - | - | - | -
Cc1cccc(NC(=O)[C@H](Cc2c[nH]c3ccccc23)NC(=O)[C@@H]2Cc3ccccc3CN2)c1 | - | - | 22 | - | - | -
O=C(Cc1cnc2ncnn2c1)N1CCc2c([nH]c3ccccc23)C1c1ccccc1F (stereo not given) | - | - | - | - | - | -
C=CCNC(=O)c1ccc2nc(Cc3ccc(OC)cc3)oc2c1 | - | 78 | - | - | - | -
CC(=O)Nc1nc(C)c(-c2csc(Nc3cccc([N+](=O)[O-])c3)n2)s1 | - | - | - | - | - | -
O=C1/C(=C/c2ccc([N+](=O)[O-])cc2)CCc2ccccc21 | . | - | . | - | - | 50
COCCCNc1nc2nonc2nc1N1CCN(C2CCCC2)CC1 | - | - | - | - | - | -
Cc1cc(=O)nc2c3ccccc3n(CC(=O)NCCCN3CCCC3=O)n12 | - | - | - | - | - | -
C[C@H]1CN([C@@H](C)CO)C(=O)c2cc(C#CCC3CCCC3)cnc2O[C@@H]1CN(C)C(=O)CC1CC1 | - | . | . | . | . | .
CC(=O)Nc1cccc(C(=O)OCC(=O)c2ccccc2Cl)c1 | - | 84.8 | - | - | - | -
COc1cc(NC(=O)c2cccs2)c(C(=O)OCC(=O)c2cc(C)n(-c3ccc(F)cc3)c2C)cc1OC | - | - | - | -64.4 | - | -
Cc1ccc2c(c1)N(Cc1ccc([N+](=O)[O-])cc1)C=NS2(=O)=O | - | - | - | -64.8 | - | -
CCC(=O)Nc1cccc(C(=O)OCC(=O)c2ccccc2Cl)c1 | - | 65.1 | - | - | - | -
CCNc1ccccc(C(=O)/C=C/c2ccc3c(c2)OCO3)c1=O | - | 71.7 | - | - | - | -
Cc1noc(C)c1COc1ccc(C(=O)OCC(=O)Nc2c(C)n(C)n(-c3ccccc3)c2=O)cc1 | - | - | - | -56 | - | -
c1ccc(-c2nc3ccccc3[nH]2)cc1 | - | - | - | -61 | - | -
SMILES | MPTP block | HSF-1 act | dFosB act | HSF1 inh | HSP90 refold inh | Platelet DG rel
COc1cc(NC(=O)COc2ccc(-n3ccnc3)cc2)cc(OC)c1 | - | - | - | - | - | -
COc1ccc(OC)c(NC(=O)CS(=O)(=O)Cc2ccccc2)c1 | - | - | - | -61 | - | -
COc1ccc(OC)c(Nc2nc(NCc3ccco3)c3ccccc3n2)c1 | - | - | 52.6 | - | - | -
O=C(N/N=C/c1sc2ccccc2c1O)c1cccc2ccccc12 | - | - | - | - | - | -
COc1cc(-c2cc(NC=O)c3ncc(-c4cccc(C(=O)N(C)C)c4)n3c2)cc(OC)c1OC | - | . | . | . | . | .
Cc1ccc(/C=C2/C(=O)ON=C2c2ccccc2)o1 | - | 86.1 | - | - | - | -
O=[N+]([O-])c1ccc(CSc2nc3ccccc3[nH]2)cc1 | - | 121 | - | - | - | -
O=C(CCNC(=O)c1ccco1)NC(Cc1c[nH]c2ccccc12)C(=O)O (stereo not given) | - | . | - | . | . | .
COc1ccc(C(=O)NNC(=S)NC(=O)c2cc(-c3ccccc3)nc3ccccc23)cc1 | - | - | - | - | - | -
O=C(CSc1nc(-c2ccc(F)cc2)cc(C(F)(F)F)n1)Nc1ccc2c(c1)OCO2 | - | - | ? | - | - | -
Cc1cc(C(=O)CN2C(=O)NC3(CCCCC3)C2=O)c(C)n1Cc1ccco1 | - | 89.2 | - | - | - | -
COc1ccc(N=C2SC(C(=O)N3CCN(c4ccccc4)CC3)CC(=O)N2C)cc1 (stereo not given) | - | - | - | -77 | - | -
CC1CC(C)(C)NC(=S)N1CCC(=O)N1CCc2ccccc21 (stereo not given) | - | - | - | - | - | -
CC(NC(=O)CSc1nc2ccccc2c(=O)[nH]1)c1ccccc1 (stereo not given) | - | - | - | - | - | -
Cc1cc(=O)[nH]c(SCc2nc3ccccc3s2)n1 | - | - | - | - | - | -
O=C(N/N=C/c1ccccc1F)c1ccccc1OCc1ccccc1 | - | - | - | - | - | -
COc1ccc2[nH]c(=O)c(CN(C(=O)C(C)C)c3ccccc3OC)cc2c1 | - | - | - | - | - | -
Cc1ccc(S(=O)(=O)Nc2c(O)c3ccccc3oc2=O)cc1C | - | - | - | - | - | -
CC(C)NC(=O)c1ccc2c(=O)n(C3CCCC3)c(=S)[nH]c2c1 | - | - | - | - | - | -
C=CCn1c(=O)c(C(=O)Nc2ccccc2C)c(O)c2ccccc21 | - | 75.3 | - | - | - | -
CC(C)CCN(C(=O)CNC(=O)c1cccs1)C(C(=O)NC1CCCCC1)c1cccnc1 (stereo not given) | - | - | - | -70 | - | -
Cc1ccc(OCC(=O)Nc2ccccc2F)cc1 | - | 56.0 | - | - | . | -
Cn1c(=O)n(CCOc2ccc([N+](=O)[O-])cc2)c2ccccc21 | - | - | - | - | - | -
Cc1c(NC(=O)C(C)N2C(=O)C3CCCCC3C2=O)c(=O)n(-c2ccccc2)n1C (stereo not given) | - | - | - | - | - | -
O=C(N/N=C/c1cccc(O)c1)c1cc(-c2ccc3c(c2)OCO3)n[nH]1 | - | - | 41 | - | - | -
SMILES | MPTP block | HSF-1 act | dFosB act | HSF1 inh | HSP90 refold inh | Platelet DG rel
CCCCCSc1nc(C)c(CC(=O)O)c(=O)[nH]1 | - | - | - | -92.4 | - | -
CN(C(=O)c1ccc(OC2CCN(Cc3ccccn3)CC2)cc1)C1CCCCC1 | - | - | - | -52.0 | - | -
COc1ccccc1-c1nnc(-c2ccc(N3CCOCC3)cc2)o1 | - | 59 | - | - | - | -
O=c1[nH]cc(S(=O)(=O)c2ccccc2)[nH]1 | - | - | - | -51.5 | - | -
COc1cc(/C=N/NC(=O)c2ccoc2C)ccc1O | - | - | - | - | - | -
Cc1ccccc1NC(=O)c1nc(S(C)(=O)=O)ncc1Cl | - | 113 | - | - | - | -
